{"source": "ChEMBL document CHEMBL3988442", "about": "“University of Dundee, Small-Polar-MMV Screening Library” (2021)", "note": "About 13,000 (27%) of roughly 48,000 compounds showed an effect of 50% or more. This is one part of the list."}
{"test_system": "Wolbachia pipientis", "assay": "Anti-Wolbachia Cell-Based Screen", "assay_type": "functional", "design": "scale not given: in the data most compounds retested in dose-response had high values", "details": "5 µM", "units": {"Percent Effect": "%"}}
{"smiles": "CN(C)C(CNCc1nc(-c2ccsc2)no1)c1ccco1", "note": "(configuration not stated)", "Percent Effect": 15.02}
{"smiles": "CCC(=O)N1C[C@@H]2CCN(c3cnccn3)C[C@@H]2C1.O=C(O)C(F)(F)F", "Percent Effect": 109.3}
{"smiles": "Cc1cccc(CN2CCc3ncnc(Oc4cccnc4)c3CC2)n1", "Percent Effect": 126.9}
{"smiles": "CCN(CC)C(=O)c1cccc(Cn2nc(C)cc2C)c1", "Percent Effect": -2.548}
{"smiles": "O=C(NCC(O)c1cccc(F)c1)c1cccnc1O", "note": "(configuration not stated)", "Percent Effect": -4.303}
{"smiles": "Cc1cc(S(=O)(=O)N2CCCN3CCCC3C2)ccc1F", "note": "(configuration not stated)", "Percent Effect": -4.296}
{"smiles": "Cc1cc(N2CCCN(CCc3ccccc3)CC2)ccn1", "Percent Effect": 5.317}
{"smiles": "COc1ncccc1C(=O)N1CCCC1c1c(C)nn(C)c1Cl", "note": "(configuration not stated)", "Percent Effect": 89.91}
{"smiles": "CCCNC(=O)c1cnc(N(C)C)nc1COC", "Percent Effect": 7.705}
{"smiles": "O=C(C[C@H]1[C@H]2CN(C(=O)c3cccnc3)C[C@@H]12)Nc1cccnc1", "Percent Effect": -0.113}
{"smiles": "Cc1cc(NC(=O)Cn2nc(C)c(C#N)c2N)ccc1Br", "Percent Effect": -7.247}
{"smiles": "Cc1nn(C)cc1-c1cc(-c2cn(C)nc2C)n(CC(=O)NC2CC2)n1", "Percent Effect": 89.98}
{"smiles": "CC(C(N)=O)n1nc(-c2cccs2)cc(N)c1=O", "note": "(configuration not stated)", "Percent Effect": 54.84}
{"smiles": "COc1ccc2c(c1)nc1n2[C@@H](CNC(=O)c2ccccn2)COC1", "Percent Effect": 1.575}
{"smiles": "CCOc1ccccc1N(C)C(=O)c1ccc(Cl)cn1", "Percent Effect": -0.6778}
{"smiles": "Cn1cccc1C(=O)N1CCC2(CC1)CC(N1CCOCC1)C2.O=C(O)C(F)(F)F", "Percent Effect": 103.3}
{"smiles": "O=C(CC1CC1)NCc1cn2c(n1)CN(C(=O)C1CCOCC1)CC2", "Percent Effect": 7.38}
{"smiles": "CC(Cn1cccn1)NCc1csc(-c2ccc3c(c2)OCO3)n1", "note": "(configuration not stated)", "Percent Effect": -1.421}
{"smiles": "CC1CCN(C(=O)[C@@H]2C[C@@H]3CCN(CC4CCOCC4)C[C@@H]3O2)CC1.O=C(O)C(F)(F)F", "Percent Effect": -4.888}
{"smiles": "Cn1cc(C(=O)NCc2cn3c(n2)CN(CC2CCOCC2)CC3)cn1.O=C(O)C(F)(F)F", "Percent Effect": -7.416}
{"smiles": "O=C(c1ccc(F)cc1)N1CCOC(c2nc(-c3ncccn3)no2)C1", "note": "(configuration not stated)", "Percent Effect": 124.8}
{"smiles": "Cl.Cl.Cn1cc(C(=O)NCc2cncc3c2CCN(CC2CC2)C3)cn1", "Percent Effect": 108.8}
{"smiles": "CCNC(=O)N1CCCC(c2noc(CC)n2)C1", "note": "(configuration not stated)", "Percent Effect": -3.898}
{"smiles": "O=c1[nH]c2nc(NCC3CCCO3)ncc2c(=O)n1-c1ccc(F)cc1", "note": "(configuration not stated)", "Percent Effect": -3.035}
{"smiles": "O=C(NC[C@]1(O)CCN(Cc2ccsc2)C[C@H]1O)c1c[nH]cn1", "Percent Effect": 99.16}
{"smiles": "Cc1occc1C(=O)N1CCCN(Cc2nccn2C)CC1", "Percent Effect": 92.51}
{"smiles": "Cc1nn2c(N3CCC(C#N)CC3)cc(-c3ccccc3)nc2c1C", "Percent Effect": -8.665}
{"smiles": "Cc1ccc2nc(CN3CCC(O)(Cn4ccnc4)CC3)cc(O)c2c1", "Percent Effect": -4.196}
{"smiles": "Cc1ccc(OCc2nnc(SCC3CCCN(C)C3)o2)cc1", "note": "(configuration not stated)", "Percent Effect": 8.956}
{"smiles": "Cc1cnn(C2CCCN(C(=O)c3cc(-c4ccccc4C)n[nH]3)C2)c1", "note": "(configuration not stated)", "Percent Effect": -3.414}
{"smiles": "CS(=O)(=O)NCCC(=O)N1CCN(S(=O)(=O)c2ccc(Br)cc2)CC1", "Percent Effect": 3.27}
{"smiles": "COc1cccc(C(O)CN2CCN(C(=O)CCC(C)C)CC2)c1", "note": "(configuration not stated)", "Percent Effect": -9.64}
{"smiles": "Cc1occc1C(=O)N1CCO[C@H]2[C@H](OCc3ccccn3)CC[C@@H]21.O=C(O)C(F)(F)F", "Percent Effect": -3.941}
{"smiles": "COc1cccc(-c2n[nH]cc2C(=O)NC(C)c2n[nH]c(C)n2)c1", "note": "(configuration not stated)", "Percent Effect": 6.595}
{"smiles": "Cn1cc(Cl)c(CN2CCn3nc(C(=O)Nc4ccccc4)cc3C2)n1", "Percent Effect": -7.275}
{"smiles": "COc1ccccc1N1CCC(CNS(=O)(=O)c2c(C)nn(C)c2C)C1", "note": "(configuration not stated)", "Percent Effect": -2.863}
{"smiles": "CC(C)CN1CC(C(=O)NCCc2ccc(OC(F)F)cc2)CC1=O", "note": "(configuration not stated)", "Percent Effect": -18.94}
{"smiles": "CC(C1CC1)N(C(=O)CNc1ccc(C#N)cc1)C1CC1", "note": "(configuration not stated)", "Percent Effect": -11.75}
{"smiles": "Cc1cscc1C(=O)Nc1cc(CSCCO)ccn1", "Percent Effect": -31.68}
{"smiles": "Cc1oc(C(=O)O)cc1S(=O)(=O)Nc1ccc(Br)cc1Cl", "Percent Effect": 96.02}
{"smiles": "CC(=O)N[C@@H]1CN(c2nc(CO)cs2)C[C@H]1c1ccc(C)o1", "Percent Effect": 5.445}
{"smiles": "COC(=O)NCC(=O)NCC1(c2c(F)cccc2F)CCCC1", "Percent Effect": 1.826}
{"smiles": "Cc1csc(C2CCCCN2C(=O)c2c[nH]c(C)n2)n1", "note": "(configuration not stated)", "Percent Effect": 62.15}
{"smiles": "CCc1ncc(C(=O)N2CCCOC(Cn3cccn3)C2)cn1", "note": "(configuration not stated)", "Percent Effect": 5.482}
{"smiles": "O=C(O)C(F)(F)F.O=C1C[C@@H]2[C@H](CCN2Cc2ccco2)N1c1ccsc1", "Percent Effect": 5.007}
{"smiles": "Cc1ocnc1C(=O)N(C)[C@@H]1CC[C@@H](Oc2ccccc2)[C@@H]1O", "Percent Effect": 100.2}
{"smiles": "CC(=O)N1CCC(c2cccc(Oc3ccccc3)n2)CC1", "Percent Effect": 144.2}
{"smiles": "CC(C)NC(=O)CCCn1cnc2ccccc2c1=O", "Percent Effect": 103.3}
{"smiles": "CCOCCCNC(=O)NC(C)c1ccc(-n2cncn2)cc1", "note": "(configuration not stated)", "Percent Effect": -14.96}
{"smiles": "Cc1cc(CN(C)C(=O)NC2CCN(Cc3ccccc3)C2)no1", "note": "(configuration not stated)", "Percent Effect": -11.75}
{"smiles": "Cc1nn(C)c(C)c1C1CCCN1C(=O)CCc1ccco1", "note": "(configuration not stated)", "Percent Effect": 103}
{"smiles": "CCOC(=O)C(CO)NC(=O)CCc1cccc(OC2CCCC2)c1", "note": "(configuration not stated)", "Percent Effect": -6.497}
{"smiles": "CC(NCC1=Cc2cc(Cl)ccc2OC1)c1nnc2n1CCCC2", "note": "(configuration not stated)", "Percent Effect": 8.386}
{"smiles": "Cc1cc(CN(C)C(=O)NCc2cccc(N3CCCC3=O)c2)no1", "Percent Effect": 2.405}
{"smiles": "Cc1nc(COC[C@@]23CCC[C@@H]2CN(Cc2cnn(C)c2)C3)cs1", "Percent Effect": 93.55}
{"smiles": "COCC1CN(Cc2cc(C)on2)Cc2cn(CC3CCCC3)nc21.O=C(O)C(F)(F)F.O=C(O)C(F)(F)F", "note": "(configuration not stated)", "Percent Effect": 1.452}
{"smiles": "c1coc(CN2CCC3(CC2)CC(N2CCCC2)CO3)c1", "note": "(configuration not stated)", "Percent Effect": -47.38}
{"smiles": "OC[C@@H](O)CN(CCC(F)(F)F)c1ncc(Br)cn1", "Percent Effect": 8.436}
{"smiles": "Cc1ccc(OCC(=O)NCc2ccco2)nc1", "Percent Effect": -11.41}
{"smiles": "O=C1CC2(CCN(C(=O)c3ccncc3)CC2)Oc2c(Cl)cc(Cl)cc21", "Percent Effect": 113.6}
{"smiles": "Clc1ccc2cccnc2c1CN1CCCC(Cn2cncn2)C1", "note": "(configuration not stated)", "Percent Effect": -4.204}
{"smiles": "Cc1cccc(C)c1CCNC(=O)N1CCCC2(C1)OCCO2", "Percent Effect": -0.05309}
{"smiles": "CCN1CCC(CNC(=O)Nc2cccnc2OC)CC1", "Percent Effect": 15.3}
{"smiles": "COC(=O)CNC(=O)CSCc1nc(O)c2c(C)c(C)sc2n1", "Percent Effect": 7.048}
{"smiles": "CCN(CC)C(=O)C(c1ccccc1)N1CCn2c(C)nnc2C1", "note": "(configuration not stated)", "Percent Effect": -5.766}
{"smiles": "CCOC(=O)C1CCN(Cc2csc(C(C)(C)C)n2)CC1", "Percent Effect": -1.919}
{"smiles": "Cc1ccoc1C(=O)NC(CC(C)C)C(=O)N1CCC(CO)CC1", "note": "(configuration not stated)", "Percent Effect": -14.58}
{"smiles": "CCCN(Cc1cccnc1)C(=O)C1CCS(=O)(=O)CC1", "Percent Effect": -18.37}
{"smiles": "Cc1cc(NC(=O)CN2CCN(c3nccs3)C(C)C2)n(C)n1", "note": "(configuration not stated)", "Percent Effect": -9.576}
{"smiles": "CC1CCCCN1C(=O)c1nc2c(n1C(C)C)CCN(C)C2.O=C(O)C(F)(F)F", "note": "(configuration not stated)", "Percent Effect": 0.8763}
{"smiles": "O=C(Nc1ccccc1OC1CCOC1)c1ccon1", "note": "(configuration not stated)", "Percent Effect": -7.759}
{"smiles": "CC(=O)c1cccc(S(=O)(=O)NCC(C)(O)c2cccs2)c1", "note": "(configuration not stated)", "Percent Effect": 1.748}
{"smiles": "COCC1CC2(CCN(Cc3ccc(OC)cc3)CC2)CN1C(C)C.O=C(O)C(F)(F)F.O=C(O)C(F)(F)F", "note": "(configuration not stated)", "Percent Effect": -13.29}
{"smiles": "Cc1cc(NCc2cn(C)nc2-c2cccnc2)n(C)n1", "Percent Effect": 80.93}
{"smiles": "N#Cc1ccc(CS(=O)(=O)NC(=O)c2ccc(C#N)cc2)cc1", "Percent Effect": 0.6106}
{"smiles": "COC(=O)C(c1cc(F)ccc1F)N(C)C(=O)c1ccnc(C)n1", "note": "(configuration not stated)", "Percent Effect": 4.378}
{"smiles": "O=C(O)C(F)(F)F.O=C(c1cscn1)N1CCO[C@H]2[C@@H](Oc3ccccn3)CC[C@@H]21", "Percent Effect": -13.1}
{"smiles": "O=C1OC2(CCN(CC3CCCO3)CC2)CN1CCc1ccccc1", "note": "(configuration not stated)", "Percent Effect": 4.853}
{"smiles": "CCOc1ncccc1C(=O)N(C)C1CCN(c2ccccn2)CC1", "Percent Effect": 144.5}
{"smiles": "COCCC(C)NC(=O)Nc1ccc(N2CCOC2=O)c(OC)c1", "note": "(configuration not stated)", "Percent Effect": -2.31}
{"smiles": "Cc1nccn1-c1ccc(CNC(=O)c2ccc([S+](C)[O-])cc2)cn1", "note": "(configuration not stated)", "Percent Effect": 4.955}
{"smiles": "CC(=O)c1c(F)cccc1NC1CCN(S(=O)(=O)C2CC2)CC1", "Percent Effect": 15.22}
{"smiles": "O=C(Cc1csc(-c2ccccc2Cl)n1)NCc1cccc(C(=O)O)c1", "Percent Effect": 96.86}
{"smiles": "O=C(CN1CCS(=O)(=O)CC1)Nc1ccc(N2CCCC2)nc1", "Percent Effect": 0.8889}
{"smiles": "O=C(c1cc2ccccc2s1)N1CCC(C(=O)O)(n2cccn2)CC1", "Percent Effect": -13.71}
{"smiles": "CCN(CC)C(=O)c1nnn(-c2ccc(C)cc2)c1C1CC1", "Percent Effect": -3.028}
{"smiles": "CSCC(C)NCc1ccc2[nH]c(C)c(C)c2c1", "note": "(configuration not stated)", "Percent Effect": 7.257}
{"smiles": "COCCn1ccc(NC(=O)Nc2ccncc2)n1", "Percent Effect": 5.636}
{"smiles": "CCC(=O)Nc1ccc(C(C)Nc2nc3c(cnn3C)c(=O)[nH]2)cc1", "note": "(configuration not stated)", "Percent Effect": -8.968}
{"smiles": "Cc1ccc(CN2CCC3(C2)C(=O)N(CC(N)=O)c2ccccc23)s1", "note": "(configuration not stated)", "Percent Effect": -16.39}
{"smiles": "Cc1cc(CNC(=O)N2CCN(Cc3ccccc3)C[C@H]2C)on1", "Percent Effect": -6.347}
{"smiles": "Cc1ccc(CNC(=O)c2c[nH]nc2NC(=O)COCC2CC2)cc1", "Percent Effect": -19.21}
{"smiles": "CN(C)S(=O)(=O)N1CCC(c2ccnc(Nc3ccccn3)n2)C1", "note": "(configuration not stated)", "Percent Effect": 92.82}
{"smiles": "CC(=O)N(C)CC(=O)Nc1cnc(-n2ccnc2C)nc1", "Percent Effect": 9.823}
{"smiles": "COCCN1CCn2c(CN(C)C(C)C)cnc2C1.O=C(O)C(F)(F)F.O=C(O)C(F)(F)F", "Percent Effect": 115.3}
{"smiles": "CCC(=O)NCC(=O)N(C)C(c1ccc(Cl)cc1)c1cccnc1", "note": "(configuration not stated)", "Percent Effect": 138.5}
{"smiles": "CNS(=O)(=O)CC1CCCN1C(=O)c1ccc2cc[nH]c2c1", "note": "(configuration not stated)", "Percent Effect": -9.261}
